This assay deals with Caenorhabditis elegans N2 infected with Nematocida parisii ERTm1. The experiment in a line: progeny production relative to DMSO uninfected control; higher = more progeny despite microsporidia infection (inhibition of infection with low host toxicity). Conditions: infection time 6 days. Summed up:
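Compound was pinned to 100 μM or 40 μM in 1% DMSO into 96-well plates containing K-medium, E. coli OP50, 15,000 N. parisii spores/μL and 100 synchronised wild-type C. elegans L1 larvae per well. Following 6 days of shaking at 21°C, worms were Rose Bengal-stained, scanned and counted with WorMachine, in three runs per compound and dose. Progeny production appears as a replicate-averaged percentage of spore-free vehicle wells.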

Structures are written as SMILES. ± gives the standard deviation of the averaged measurements.

On to `O=S(=O)(NCB(O)O)c1ccc(-c2nnn[nH]2)cc1C(F)(F)F`, for which the progeny production (40 µM) worked out at 7.63 ± 2.6% and the progeny production (100 µM) was found to be 22.1 ± 6.9%.
In the case of `CCOc1ccc(C(=O)NCCc2ccccc2)cc1`, the progeny production was determined as 6.06 ± 3.1% (40 µM) and 6.07 ± 3% (100 µM).
The corresponding values for `CCCCCCC1c2ccc(O)cc2Oc2cc(O)ccc21` are 4.98 ± 1.8% and 29.9 ± 30%.
For the compound `CC[C@@]1(O)C(=O)OCc2c1cc1n(c2=O)Cc2cc3c([N+](=O)[O-])cccc3nc2-1`, the progeny production by setting is: (40 µM) 5.77 ± 1.9%; (100 µM) 8.29 ± 3.3%.
The corresponding values for `N#Cc1cc([N+](=O)[O-])ccc1Oc1ccccc1Cl` are 5.2 ± 2% and 14.5 ± 8.1%.
Taken in the same sequence, the figures for `Nc1nc(NC2Cc3ccc(F)cc3C2)nc(N2CCCCC2)n1` (configuration not stated) were 5.65 ± 3.6% and 6.63 ± 4.3%.
The corresponding values for `O=C(O)c1sccc1S(=O)(=O)n1ccc2cc(Br)ccc21` are 5.86 ± 1.6% and 8.33 ± 1.2%.
Turning to `Clc1cc2nc(C3CCNCC3)n(Cc3ccc(CNCCc4c[nH]cn4)cc3)c2cc1Cl`, the progeny production runs as follows: (40 µM) 7.61 ± 2.7%; (100 µM) 10.3 ± 7.1%.
The corresponding values for `COc1cccc(N2CCN(C3=Nc4c(F)cccc4[C@H](CC(=O)O)N3c3cc(C(F)(F)F)ccc3OC)CC2)c1` are 6.01 ± 2.9% and 14.7 ± 7.5%.
The corresponding values for `Nc1nc2c(ncn2COC(CO)CO)c(=O)[nH]1` are 7.03 ± 4.7% and 10.9 ± 4.7%.
The corresponding values for `N[C@@H]1CN(c2c(F)cc3c(=O)c(C(=O)O)cn([C@@H]4C[C@@H]4F)c3c2Cl)CC12CC2` are 9.37 ± 3.9% and 13.4 ± 6.8%.
As to `CC(C)n1cnc2c(NCc3ccccc3)nc(NCc3ccccc3)nc21`, the progeny production runs as follows: (40 µM) 7.59 ± 5.2%; (100 µM) 12.1 ± 7.2%.
The corresponding values for `O=C(CCc1ccc2c(c1)OCO2)NCc1ccc(-c2ccccc2F)cc1` are 5.04 ± 3.2% and 14 ± 6.8%.
Taken in the same sequence, the figures for `CCNC(=O)Nc1cn2c(-c3ncc(CC)cn3)cc(-c3cccnc3)cc2n1` were 3.09 ± 1.5% and 6.08 ± 4.7%.
The corresponding values for `CCCCCCCCCN1C[C@@H](O)[C@H](O)[C@@H](O)[C@@H]1CO` are 6.57 ± 1.1% and 11.9 ± 5.5%.
Turning to `O=C(NCc1ccc2c3c(cccc13)C(=O)N2)c1cccs1`, the progeny production by setting is: (40 µM) 6.15 ± 4.4%; (100 µM) 9.75 ± 6.2%.
The corresponding values for `O=C(O)/C=C/C=C/c1cccc(Oc2cc(Cl)cc(Cl)c2)c1` are 7.69 ± 2.2% and 13 ± 7.6%.
Taken in the same sequence, the figures for `Cc1ccc(S(=O)(=O)Nc2cccc3cccnc23)cc1` were 6.57 ± 3.6% and 7.42 ± 4.3%.
As to `CCc1ccc(C2CC(C(F)(F)F)n3ncc(C(=O)NCc4ccc(OC)cc4)c3N2)cc1` (configuration not stated), the progeny production (40 µM) was found to be 8.73 ± 4.8% and the progeny production (100 µM) was 7.32 ± 3.4%.
Taken in the same sequence, the figures for `COc1ccc2sc3c(c2c1)NC(C)CNC3=O` (configuration not stated) were 7.35 ± 2.7% and 29.9 ± 22%.
The corresponding values for `CN1c2ccc(Cl)cc2N(c2ccccc2)C(=O)c2cn(Cc3ccc(CN4CCOCC4)cc3)nc21` are 5.41 ± 0.76% and 6.28 ± 3%.
The corresponding values for `OCCC#Cc1nc(-c2ccc(F)cc2)c(-c2ccncc2)n1CCCc1ccccc1` are 5.08 ± 0.6% and 16.6 ± 12%.
Consider `COc1ccc(C2CNC(=O)C2)cc1OC1CCCC1` (configuration not stated), for which the progeny production stood at 4.65 ± 2.2% (40 µM) and 11.2 ± 9.9% (100 µM).
Taken in the same sequence, the figures for `N[C@H](CCC(=O)N[C@@H](Cc1c[nH]c2ccccc12)C(=O)O)C(=O)O` were 6.53 ± 2.2% and 14.8 ± 3.7%.
The corresponding values for `c1ccc(-c2nnc3c4ccccc4c(N4CCNCC4)nn23)cc1` are 2.73 ± 0.97% and 15.6 ± 12%.
As for `CCOC(=O)/C=C/[C@H](C[C@@H]1CCNC1=O)NC(=O)[C@@H](CC(=O)[C@@H](NC(=O)c1cc(C)on1)C(C)C)Cc1ccc(F)cc1`, the progeny production was determined as 3.79 ± 1.2% (40 µM) and 8.56 ± 4.7% (100 µM).
The corresponding values for `Cc1nc(Nc2ccc(F)cc2)nc(N2CCc3ccccc3C2C)c1C` (configuration not stated) are 2.7 ± 0.53% and 20.9 ± 25%.
The corresponding values for `Nc1nc2c(ncn2COCCO)c(=O)[nH]1` are 6.44 ± 2.2% and 8.34 ± 8.3%.
For the compound `CCCCCCCCC(CP(=O)(O)C(C)N)C(=O)O` (configuration not stated), the progeny production was 7.53 ± 0.85% (40 µM) and 18.6 ± 11% (100 µM).
On to `COC(=O)Nc1nc2c(C)cccc2[nH]1`, for which the progeny production by setting is: (40 µM) 13.8 ± 1.7%; (100 µM) 78.2 ± 11%.
The corresponding values for `Cn1c2ccccc2c(=O)c2c(O)cccc21` are 3.85 ± 0.59% and 13.6 ± 7.8%.
The corresponding values for `Nc1ccc2oc(=O)ccc2c1I` are 3.87 ± 2.3% and 7.24 ± 3.6%.
Taken in the same sequence, the figures for `O=C(O)c1ccccc1Sc1ncnc2sc3c(c12)CCC3` were 3.94 ± 1.7% and 25.2 ± 16%.
Regarding `Clc1ccc(COC(Cn2ccnc2)c2ccc(Cl)cc2Cl)c(Cl)c1` (configuration not stated), the progeny production runs as follows: (40 µM) 4.89 ± 1.7%; (100 µM) 8.86 ± 1.6%.
In the case of `O=C(NNC(=S)Nc1ccc(Cl)cc1)c1ccncc1`, the progeny production by setting is: (40 µM) 2.76 ± 1.4%; (100 µM) 18.4 ± 12%.
The corresponding values for `CN1CCN(c2ccc3[nH]c(-c4ccc5[nH]c(-c6ccc(O)cc6)nc5c4)nc3c2)CC1` are 6.36 ± 1.4% and 15.4 ± 12%.
The corresponding values for `Nc1nc(O)c2ncn([C@@H]3O[C@H](CO)[C@@H](O)[C@H]3F)c2n1` are 4.36 ± 1.3% and 9.71 ± 4.6%.
The corresponding values for `O=[N+]([O-])c1cn(Cc2nc(O)nc(O)c2Br)cn1` are 8.41 ± 4.5% and 8.29 ± 4.9%.
Turning to `CC(C)CCN1C(=O)C(C2=NS(=O)(=O)c3cc(NS(C)(=O)=O)ccc3N2)=C(O)[C@@H]2[C@H]3CC[C@H](C3)[C@@H]21`, the progeny production (40 µM) stood at 3.42 ± 3.9% and the progeny production (100 µM) came to 9.92 ± 5.3%.
Taken in the same sequence, the figures for `O=S(=O)(Nc1ccc(-n2cccc2)cc1)c1ccc(Cl)c(Cl)c1` were 6.12 ± 3.2% and 35.7 ± 29%.
The corresponding values for `NC[C@H]1O[C@H](O[C@H]2[C@H](O)[C@@H](O[C@H]3O[C@H](CO)[C@@H](O)[C@H](N)[C@H]3O)[C@H](N)C[C@@H]2N)[C@H](N)C[C@@H]1O` are 6.6 ± 2.4% and 11.7 ± 16%.
